From PubChem BioAssay (NCI)
Compounds without any hit were thinned out: in the full panel of roughly 79,000, 15% have a hit. Unmarked numbers belong to inactive results. Activity calls are given as the source filed them. Cut-off read from the data, not from the text of the source: active = growth inhibition above about 70%; inactive = the rest.

Tests used:
[1] = NCI Yeast Anticancer Drug Screen. Data for the rad52 strain (AID 147);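 note: 0% = growth of vehicle-treated control cultures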; conditions: S. cerevisiae rad52 mutant growth inhibition, active compounds read high
Summary of the method: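 DNA repair-defective yeast; compound exposure; growth scored against vehicle controls.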

[2] = NCI Yeast Anticancer Drug Screen. Data for the wt1 strain (AID 149);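 note: 0% = growth of vehicle-treated wt1 cultures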; conditions: S. cerevisiae wt1 strain (SPY 50644) growth inhibition, active compounds read high
Summary of the method: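 Growth inhibition read against vehicle controls after compound exposure of the wt1 yeast strain.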

[3] = NCI Yeast Anticancer Drug Screen. Data for the rad50EPP+ strain (AID 151);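 note: 0% = growth of vehicle-treated control cultures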; conditions: S. cerevisiae rad50 mutant strain, active compounds read high
Summary of the method: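 rad50EPP+ yeast treated with test compounds. Readout: growth vs vehicle control.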

[4] = NCI Yeast Anticancer Drug Screen. Data for the mgt1 strain (AID 153); conditions: S. cerevisiae mgt1 mutant growth inhibition, active compounds read high
Summary of the method: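 Growth inhibition relative to vehicle controls was scored for the mgt1 yeast strain after compound exposure.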

[5] = NCI Yeast Anticancer Drug Screen. Data for the rad50 strain (AID 155);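 note: 0% = growth of vehicle-only cultures of the same strain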; conditions: S. cerevisiae rad50 strain growth inhibition, active compounds read high
Summary of the method: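 Readout: growth inhibition relative to vehicle-treated cultures. Compound exposure was carried out in a genetically defined yeast strain deficient in DNA damage repair.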

[6] = NCI Yeast Anticancer Drug Screen. Data for the mec2-1 strain (AID 157); conditions: S. cerevisiae mec2-1 strain, active compounds read high
Summary of the method: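 Growth inhibition is read against vehicle-treated controls after compound exposure of the mec2-1 yeast strain, which is defective in DNA damage repair or cell cycle control.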

[7] = NCI Yeast Anticancer Drug Screen. Data for the rad14 strain (AID 159);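 note: 0% = growth of vehicle-treated control cultures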; conditions: S. cerevisiae rad14 strain growth inhibition, active compounds read high
Summary of the method: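 Growth inhibition vs vehicle controls; genetically altered yeast strain (DNA damage repair defect) treated with test compounds.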

[8] = at 5.0 µM (retest, dose inferred, filed as 0.5)
[9] = at 50.0 µM (retest, dose inferred, filed as 5.0)

Compound: Cc1c2c(nc3ccccc13)C(=O)c1cccnc1C2=O
- growth inhibition ([1]; at 1.2 µM): -10%
- growth inhibition ([1]; at 3.7 µM): 0%
- growth inhibition ([1]; at 11.0 µM): 9%
- growth inhibition ([1]; at 33.0 µM): 75% (active)
- growth inhibition ([1]; at 100.0 µM): 94% (active)
- growth inhibition ([2]; at 1.2 µM): 2%
- growth inhibition ([2]; at 3.7 µM): 9%
- growth inhibition ([2]; at 11.0 µM): 6%
- growth inhibition ([2]; at 33.0 µM): 17%
- growth inhibition ([2]; at 100.0 µM): 81% (active)
- growth inhibition ([3]; at 1.2 µM): -6%
- growth inhibition ([3]; at 3.7 µM): -11%
- growth inhibition ([3]; at 11.0 µM): -2%
- growth inhibition ([3]; at 33.0 µM): 45%
- growth inhibition ([3]; at 100.0 µM): 92% (active)
- growth inhibition ([4]; at 1.2 µM): 1%
- growth inhibition ([4]; at 3.7 µM): -1%
- growth inhibition ([4]; at 11.0 µM): -10%
- growth inhibition ([4]; at 33.0 µM): 13%
- growth inhibition ([4]; at 100.0 µM): 78% (active)
- growth inhibition ([5]; at 1.2 µM): 9%
- growth inhibition ([5]; at 3.7 µM): 15%
- growth inhibition [5, 8]: 57%
- growth inhibition ([5]; at 11.0 µM): 21%
- growth inhibition ([5]; at 33.0 µM): 78% (active)
- growth inhibition [5, 9]: 90% (active)
- growth inhibition ([5]; at 50.0 µM): 77.8% (active)
- growth inhibition ([5]; at 100.0 µM): 94% (active)
- growth inhibition ([6]; at 1.2 µM): -18%
- growth inhibition ([6]; at 3.7 µM): -10%
- growth inhibition [6, 8]: -4%
- growth inhibition ([6]; at 11.0 µM): -13%
- growth inhibition ([6]; at 33.0 µM): 7%
- growth inhibition [6, 9]: 90% (active)
- growth inhibition ([6]; at 50.0 µM): 66.8%
- growth inhibition ([6]; at 100.0 µM): 83% (active)
- growth inhibition ([7]; at 1.2 µM): 3%
- growth inhibition ([7]; at 3.7 µM): 3%
- growth inhibition ([7]; at 11.0 µM): 4%
- growth inhibition ([7]; at 33.0 µM): 23%
- growth inhibition ([7]; at 100.0 µM): 81% (active)
